Data reported in PubChem BioAssay (NCI).
The panel holds about 79,000 compounds, 15% with a hit somewhere; the sample as a whole holds those more often. Unmarked numbers belong to inactive results. Active and inactive are the calls of the source. Rule as the data show it: active = growth inhibition above about 70%; inactive = the rest.

Columns and labels:
[1] = NCI Yeast Anticancer Drug Screen. Data for the rad50 strain (AID 155);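 also: 0% = growth of vehicle-only cultures of the same strain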; conditions: S. cerevisiae rad50 strain growth inhibition; at 50.0 µM; stronger effect = higher value
How it was run: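 Vehicle-treated cultures provide the reference for the growth inhibition reported for compound-exposed, repair-deficient yeast.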

[2] = NCI Yeast Anticancer Drug Screen. Data for the mec2-1 strain (AID 157); conditions: S. cerevisiae mec2-1 strain, at 50.0 µM, stronger effect = higher value
How it was run: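 Readout is yeast growth inhibition, normalised to vehicle-treated controls, in the mec2-1 strain exposed to compound.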

[3] = NCI Yeast Anticancer Drug Screen. Data for the sgs1 mgt1 strain (AID 161);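 also: 0% = growth of cultures given vehicle only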; conditions: S. cerevisiae sgs1 mgt1 strain, at 50.0 µM, stronger effect = higher value
How it was run: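 Percent growth inhibition was derived by comparing compound-exposed mutant yeast with vehicle-exposed cultures. The strain carries alterations in DNA damage repair.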

[4] = NCI Yeast Anticancer Drug Screen. Data for the cln2 rad14 strain (AID 165);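 also: 0% = growth equal to vehicle treated cultures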; conditions: S. cerevisiae cln2 rad14 strain, at 50.0 µM, stronger effect = higher value
How it was run: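 Relative to vehicle controls, growth inhibition of compound-treated cln2 rad14 yeast was recorded.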

[5] = NCI Yeast Anticancer Drug Screen. Data for the bub3 strain (AID 167); conditions: S. cerevisiae bub3 mutant strain, at 50.0 µM, stronger effect = higher value
How it was run: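 Mutant yeast screening strain plus compound; vehicle-treated cultures serve as the 0% inhibition reference.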

[6] = NCI Yeast Anticancer Drug Screen. Data for the mlh1 rad18 strain (AID 175); conditions: S. cerevisiae mlh1 rad18 strain growth inhibition; at 50.0 µM; stronger effect = higher value
How it was run: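 Test agents were incubated with a yeast strain of defined genotype (DNA damage repair defect). Inhibition of growth was derived by comparison with vehicle-exposed cultures.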

SMILES | growth inhibition [1] | growth inhibition [2] | growth inhibition [3] | growth inhibition [4] | growth inhibition [5] | growth inhibition [6]
CC(C)(C)C(=O)c1ccc(-c2ccccc2)cc1 | 17.4% | -5.55% | -6.45% | -56.3% | 6.7% | -2.1%
O=Cc1cc(C=O)c2ccc(=O)[nH]c2n1 | 4.75% | 0.5% | -8.55% | 0.65% | -1.25% | -3.5%
C/C(=N\NS(=O)(=O)c1ccc(C)cc1)c1ccc[n+]([O-])n1 | 4.9% | -2.4% | 5.8% | 7.4% | 6.2% | -0.55%
O=C(CSSCC(=O)Nc1ccc(Br)cc1)Nc1ccc(Br)cc1 | 28.8% | 2.45% | -11.5% | 18.6% | -6.4% | 26.4%
c1ccc(-c2cc3c(nn2)[nH]c2ccccc23)cc1 | 14.4% | -1.95% | -2.25% | -30.2% | -15.8% | 8.9%
O=c1cc(NCc2cccc([N+](=O)[O-])c2)[nH]c(=O)[nH]1 | 0.1% | 8.2% | 5.05% | -12.6% | -5.5% | 6.6%
O=C(CBr)c1cc2ncccc2c2ccccc12 | 46.6% | 51% | 62.2% | 98.6% (active) | 99% (active) | 68.9%
O=C(O)C1C=CCN1 (configuration not stated) | 0.8% | 1.2% | 0.15% | -6.55% | -18.6% | -3.5%
CS(=O)(=O)N1CCCN(S(C)(=O)=O)COC1 | 6.2% | -6.65% | -8.75% | -2.45% | 13.4% | -0.35%
CC(=O)OC1CCC2(C)C3=CCC4(C)C(C(C)=O)=CCC4C3CCC2C1 (configuration not stated) | -27.9% | -21.9% | -29.2% | 12.6% | -22.9% | -23.1%
CC(=O)Nc1cc(Cl)cc2[nH]c(C)nc12 | 17.1% | -3% | -0.6% | -0.25% | 12.8% | 37.4%
COC(=O)CCNC(C(=O)O)C(C)(C)SCCC(=O)OC (configuration not stated) | -18.6% | -19.1% | -7.9% | 24.5% | 24.5% | -20.4%
OC(c1ccccc1)(c1ccccc1)c1ccccc1C(O)(c1ccccc1)c1ccccc1 | 12.2% | 1% | 4.6% | 10.8% | -4.65% | 12.8%
COc1ccc(C(=O)CC(C#N)c2ccccc2Cl)cc1 (configuration not stated) | 19.8% | 39% | 41.2% | 13.1% | 64% | 8.6%
COc1nc(NC2OCC(OC(C)=O)C(OC(C)=O)C2OC(C)=O)c(N=C(C)C(C)=O)c(=O)n1C (configuration not stated) | 30.4% | 21.6% | 13.4% | 17.7% | -1.35% | 8.4%
COC(=O)C1(F)C(=O)NC(=O)NC1OC (configuration not stated) | 35.5% | 16.6% | 56.4% | 10.3% | 11.7% | 31%
CCCCCCCCCCCCCCCC(=O)OC/C=C/COC(=O)c1ccccc1 | 22.9% | -9.7% | -6.25% | -2.95% | 2.65% | -13%
Nc1nc(N)c2nnsc2n1 | 13.7% | -5.05% | 13.3% | 16.6% | 14.4% | 2.9%
CCOC(=O)C(=O)OCC | 24.9% | -1.05% | -19.1% | -3.7% | 29.8% | 13.8%
CCCCCCCCC(=O)c1c(OC)oc(/C=N/NC(N)=S)cc1=O | 83.5% (active) | 77.1% (active) | 79% (active) | 9.55% | 86.2% (active) | 71.8% (active)
O=C(CC1CCCCC1)OCC1CCCO1 (configuration not stated) | -7.1% | -25.6% | -18.4% | -4.15% | -6.95% | 4.55%

SMILES | growth inhibition [1] | growth inhibition [2] | growth inhibition [3] | growth inhibition [4] | growth inhibition [5] | growth inhibition [6]
O=[N+]([O-])c1ccc(N=Cc2ccccc2)cc1 | 1.95% | -30.6% | 12.9% | 3.75% | 16.5% | 5.8%
C(=C/c1ccccc1)/C=N/N1CCN(/N=C/C=C/c2ccccc2)CC1 | -1.4% | 20.6% | 14.8% | -7.1% | 18.5% | -7.05%
O=C1C=C(c2ccccc2)CSC1 | 3.7% | -10.1% | -9.45% | -79.3% | -8.75% | -4.85%
O=c1[nH]nc(S(=O)(=O)NC2CCCCC2)c(=O)[nH]1 | 12.6% | -13.1% | -7.3% | -20.9% | 2.65% | 5.6%
N#CC(C#N)=Cn1c(=S)[nH]c2ccc([N+](=O)[O-])cc21 | -13.4% | -19.6% | 2.75% | 20.8% | -9% | -4.55%
COc1cc(Br)c(CC(=O)c2ccc3c(c2)OCO3)cc1OC | 1.65% | 12.8% | 7.9% | -0.7% | 0% | 15.2%
CCO/C(C)=N/NC(=O)c1n[nH]c2ccccc12 | 4.1% | -1.45% | -10.6% | 0.05% | -11.3% | 12%
CN(C)CCNC(=O)c1cccc2ccc(-c3ccncc3)nc12 | 6.15% | 11% | -20.7% | -3.3% | -19.9% | -27.8%
FC(F)(F)c1nc(Cl)c2cn[nH]c2n1 | -8.7% | 39.6% | -1.15% | -16.9% | 25.9% | -24.4%
O=[N+]([O-])c1ccccc1S(=O)(=O)N1CCCc2cc(Cl)ccc21 | -3% | 4.15% | 9.45% | -12% | 20.6% | 13.4%
Cc1cn(CC(O)c2cc3ccccc3[nH]2)c(=O)[nH]c1=O (configuration not stated) | 9.7% | 13.6% | -0.1% | 12.1% | 9.65% | 7.15%
O=C(O)CCSC1=NCCN1 | -32.8% | -44% | -26.1% | 16.6% | -42.9% | -10.6%
O=C(c1ccccc1)C1CCCCC1 | 1.05% | -3.65% | -6.25% | 6.45% | 4.4% | -3.7%
CC(=O)N(c1ccccc1)c1cc(Cl)cc[n+]1[O-] | 8.5% | 3.5% | 5.45% | -3.7% | 5.3% | -2.05%
Cc1ccc[n+]([O-])c1Cl | 1.55% | 14.2% | -8.55% | -34.2% | 11.2% | 4.2%
O=C1Nc2ccc3c4c(ccc1c24)CC3 | 10.3% | -0.8% | -0.3% | -6.1% | 10.7% | 16.8%
CCCCNc1nc(NC2OCC(OC(C)=O)C(OC(C)=O)C2OC(C)=O)c(N=O)c(=O)n1C (configuration not stated) | -4% | -21.4% | -4.3% | -28.4% | -12.5% | -2.9%
NS(=O)(=O)c1ccc(NC(=O)Nc2ccccc2)cc1 | -2.8% | -5.35% | 1.8% | -18.1% | 20.1% | 22.3%
Nc1nc2nc(N=Nc3ccccc3)[nH]c2c(=O)[nH]1 | 21.5% | -1.9% | 8.3% | 9.25% | 5.45% | 8.9%
OCC1OC(n2cc3ccccc3n2)C(O)C1O (configuration not stated) | 3.55% | 4.85% | -5.55% | -3.8% | 5.65% | -8.45%
FC(F)(F)c1cc(Cl)c2ccc3ccccc3c2n1 | 8.65% | 5.3% | 1.9% | -62.4% | 3.65% | -12.8%
